Source: the supplement of paper PMC5641865, “A screen for kinase inhibitors identifies antimicrobial imidazopyridine aminofurazans as specific inhibitors of the Listeria monocytogenes PASTA kinase PrkA” (The Journal of Biological Chemistry, 2017)
± gives the standard deviation of the averaged measurements.

Test system: Listeria monocytogenes 10403S
Assay: growth inhibition relative to ceftriaxone-alone control; higher = stronger potentiation of ceftriaxone growth inhibition
Settings: 10 µM; ceftriaxone 1 ug/ml; 12 h
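Also: End-point A600 read in BHI broth at 37 °C with 2% DMSO, inhibition computed as (1 − OD with compound plus ceftriaxone ÷ OD with ceftriaxone only) × 100.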

Point of comparison: CCC[C@H](NC(=O)/C(C#N)=C/c1cccc(Br)n1)c1ccccc1, growth inhibition 99.32 ± 0.54%. Against it:
- CCS(=O)(=O)c1ccc(OC)c(Nc2ncc(-c3ccccc3Cl)o2)c1 — lower, -2.57 ± 15%
- COc1ccc(-c2ccc3ncc4c(c3c2)n(-c2ccc(N3CCNCC3)c(C(F)(F)F)c2)c(=O)n4C)cn1 — lower, 28.5 ± 9.7%
- O=C1Nc2ccccc2/C1=C/Nc1ccc(-n2cncn2)cc1 — lower, 0.116 ± 3.5%
- CC1(C)CNc2cc(NC(=O)c3cccnc3NCc3ccncc3)ccc21 [Motesanib Diphosphate (AMG-706)] — lower, 22.2 ± 22%
- C[C@@H](Oc1cc(-c2cnn(C3CCNCC3)c2)cnc1N)c1c(Cl)ccc(F)c1Cl — within error, 94.9 ± 5.1%
- C=CC(=O)Nc1ccc2ncnc(Nc3ccc(OCc4cccc(F)c4)c(Cl)c3)c2c1 — lower, 17.47 ± 0.16%
- CS(=O)(=O)Nc1cccc(-c2ccc3c(NC(=O)C4CC4)n[nH]c3c2)c1 — lower, -6.98 ± 15%
- c1ccc(-c2nc3n(c2-c2ccc4c(c2)OCO4)CCC3)nc1 — lower, -10.3 ± 17%
- c1ccc(-c2n[nH]cc2-c2ccnc(-c3ccc(OCCn4ccnc4)cc3)c2)nc1 — lower, -3.25 ± 8%
- C[C@@H]1COC(Nc2ccc3ncnc(Nc4ccc(OCc5nccs5)c(Cl)c4)c3c2)=N1 — lower, 70.8 ± 5%
- COc1ncc(-c2ccc3nccc(-c4ccnnc4)c3c2)cc1NS(=O)(=O)c1ccc(F)cc1F — lower, 12.8 ± 7.8%
- Cn1cc(C2=C(c3ccc(Cl)cc3Cl)C(=O)NC2=O)c2ccccc21 — lower, 19.5 ± 33%
- Cc1cc(C)c(/C=C2\C(=O)Nc3ccccc32)[nH]1 [Semaxanib (SU5416)] — lower, -4.38 ± 12%
- Cc1cnc(NC(=O)Nc2cc(Br)c(C)cc2OC[C@@H]2CNCCO2)cn1 — within error, 61.8 ± 50%
- NC(=O)c1sc(-n2cnc3ccccc32)cc1OCc1ccccc1Br — lower, -4.4 ± 0.65%
- CCS(=O)(=O)Nc1ccc2c(c1)/C(=C(/Nc1ccc(CN3CCCCC3)cc1)c1ccccc1)C(=O)N2 [Hesperadin] — lower, 19.3 ± 11%
- Fc1ccc(-c2c(-c3ccncc3)nc3n2CCS3)cc1 — lower, -6.65 ± 12%
- O=C(NOC[C@H](O)CO)c1ccc(F)c(F)c1Nc1ccc(I)cc1F — lower, 78.4 ± 6.9%
- Cc1cc2c(F)c(Oc3ncnn4cc(OC[C@@H](C)O)c(C)c34)ccc2[nH]1 — lower, 15.5 ± 23%
- CC(C)(C)Cn1c(N)nc2ccc(-c3[nH]c(C(C)(C)C)nc3-c3ccc(F)cc3)nc21 — within error, 97.5 ± 1.3%
- CCCCOc1c(C(=O)c2c(F)cc(C)cc2F)c[nH]c2nncc1-2 — lower, -6.78 ± 8.6%
